Test results from ChEMBL document CHEMBL1961873, “Compounds: GSK PKIS; Assays: Nanosyn kinase panel” (2012).

Tests used:
[1] = biological target: Sphingosine kinase 1 (Homo sapiens) (UniProt Q9NYA1); details: at 1 µM;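 further: mean SPHK1 inhibition value reported from the GSK PKIS kinase panel screen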
[2] = biological target: T1, Sphingosine kinase 2 (Homo sapiens) (UniProt Q9NRA0); details: at 0.1 µM
T1 sequence (whole entry): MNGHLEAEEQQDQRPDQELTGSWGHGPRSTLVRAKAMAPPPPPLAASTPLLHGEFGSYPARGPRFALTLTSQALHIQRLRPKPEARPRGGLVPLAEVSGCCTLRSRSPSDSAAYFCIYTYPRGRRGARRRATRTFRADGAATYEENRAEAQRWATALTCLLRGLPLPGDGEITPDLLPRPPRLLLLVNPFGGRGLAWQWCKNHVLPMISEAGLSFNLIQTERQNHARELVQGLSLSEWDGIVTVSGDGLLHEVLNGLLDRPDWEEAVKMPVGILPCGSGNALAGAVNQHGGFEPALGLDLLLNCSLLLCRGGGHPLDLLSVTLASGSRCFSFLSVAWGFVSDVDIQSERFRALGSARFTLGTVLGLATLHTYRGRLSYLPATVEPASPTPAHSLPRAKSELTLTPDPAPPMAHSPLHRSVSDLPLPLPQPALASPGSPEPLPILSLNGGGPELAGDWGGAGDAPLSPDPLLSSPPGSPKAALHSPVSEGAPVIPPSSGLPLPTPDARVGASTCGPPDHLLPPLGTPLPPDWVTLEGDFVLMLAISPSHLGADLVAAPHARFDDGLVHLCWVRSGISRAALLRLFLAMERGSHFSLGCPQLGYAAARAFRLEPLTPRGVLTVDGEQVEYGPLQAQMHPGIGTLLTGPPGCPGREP

[3] = biological target: T1, Sphingosine kinase 2 (Homo sapiens); details: at 1 µM
[4] = biological target: Casein kinase II subunit alpha (Homo sapiens) (UniProt P68400); details: at 0.1 µM
Chain of Casein kinase II subunit alpha (Homo sapiens) (P68400 whole entry, looked up): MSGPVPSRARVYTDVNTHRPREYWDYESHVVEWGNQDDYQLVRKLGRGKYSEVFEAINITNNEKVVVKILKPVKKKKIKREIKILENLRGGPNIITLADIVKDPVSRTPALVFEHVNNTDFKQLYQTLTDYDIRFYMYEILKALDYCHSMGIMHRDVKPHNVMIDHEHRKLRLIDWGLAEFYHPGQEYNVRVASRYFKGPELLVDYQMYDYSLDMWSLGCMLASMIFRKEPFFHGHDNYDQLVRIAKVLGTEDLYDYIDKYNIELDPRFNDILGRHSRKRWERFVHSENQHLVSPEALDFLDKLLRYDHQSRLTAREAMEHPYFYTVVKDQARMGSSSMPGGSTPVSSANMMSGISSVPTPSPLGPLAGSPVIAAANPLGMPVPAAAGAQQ

[5] = biological target: Casein kinase II subunit alpha (Homo sapiens) (UniProt P68400); details: at 1 µM
[6] = biological target: T2, Inhibitor of nuclear factor kappa-B kinase subunit alpha (Homo sapiens) (UniProt O15111); details: at 0.1 µM
T2 sequence (whole entry): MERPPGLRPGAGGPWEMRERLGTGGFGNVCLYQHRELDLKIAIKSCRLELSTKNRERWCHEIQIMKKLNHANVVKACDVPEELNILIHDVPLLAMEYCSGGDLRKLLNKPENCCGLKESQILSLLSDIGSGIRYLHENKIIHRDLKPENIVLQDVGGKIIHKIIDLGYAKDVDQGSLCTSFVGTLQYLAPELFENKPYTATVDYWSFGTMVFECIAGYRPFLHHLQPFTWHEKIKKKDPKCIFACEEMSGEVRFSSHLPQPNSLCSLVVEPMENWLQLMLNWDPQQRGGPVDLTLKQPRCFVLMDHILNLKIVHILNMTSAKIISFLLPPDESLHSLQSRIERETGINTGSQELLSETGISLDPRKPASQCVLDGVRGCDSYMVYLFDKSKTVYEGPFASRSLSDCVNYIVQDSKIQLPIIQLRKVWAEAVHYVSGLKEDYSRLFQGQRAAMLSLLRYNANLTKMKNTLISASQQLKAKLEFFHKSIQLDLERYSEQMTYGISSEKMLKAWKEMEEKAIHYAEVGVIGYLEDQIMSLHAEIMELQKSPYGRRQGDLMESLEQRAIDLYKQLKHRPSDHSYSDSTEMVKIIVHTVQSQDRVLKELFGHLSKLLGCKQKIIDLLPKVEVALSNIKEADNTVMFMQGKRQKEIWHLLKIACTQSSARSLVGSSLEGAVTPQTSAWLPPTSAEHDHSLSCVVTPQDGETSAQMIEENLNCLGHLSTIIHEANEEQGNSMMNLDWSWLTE

[7] = biological target: T2, Inhibitor of nuclear factor kappa-B kinase subunit alpha (Homo sapiens); details: at 1 µM
[8] = biological target: T3, Inhibitor of nuclear factor kappa-B kinase subunit beta (Homo sapiens) (UniProt O14920); details: at 0.1 µM
T3 sequence (whole entry): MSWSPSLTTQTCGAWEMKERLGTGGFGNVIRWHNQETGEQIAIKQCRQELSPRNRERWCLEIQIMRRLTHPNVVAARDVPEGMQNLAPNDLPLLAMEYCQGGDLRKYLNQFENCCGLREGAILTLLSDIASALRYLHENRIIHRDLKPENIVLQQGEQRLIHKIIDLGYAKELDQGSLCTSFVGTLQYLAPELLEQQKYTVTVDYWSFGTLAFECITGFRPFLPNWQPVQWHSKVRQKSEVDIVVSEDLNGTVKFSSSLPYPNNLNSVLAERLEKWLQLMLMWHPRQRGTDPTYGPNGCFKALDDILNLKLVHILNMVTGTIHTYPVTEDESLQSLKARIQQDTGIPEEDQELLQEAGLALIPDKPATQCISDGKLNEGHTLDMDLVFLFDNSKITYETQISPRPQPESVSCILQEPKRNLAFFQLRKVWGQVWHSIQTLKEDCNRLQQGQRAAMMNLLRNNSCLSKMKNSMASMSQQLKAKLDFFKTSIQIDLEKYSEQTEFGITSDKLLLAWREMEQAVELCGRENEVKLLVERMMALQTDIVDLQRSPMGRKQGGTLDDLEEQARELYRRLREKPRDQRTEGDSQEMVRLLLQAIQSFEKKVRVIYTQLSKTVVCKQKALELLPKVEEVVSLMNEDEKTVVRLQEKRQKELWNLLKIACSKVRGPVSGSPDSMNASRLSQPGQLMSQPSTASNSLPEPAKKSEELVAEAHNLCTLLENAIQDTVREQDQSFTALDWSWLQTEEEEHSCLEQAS

[9] = biological target: T3, Inhibitor of nuclear factor kappa-B kinase subunit beta (Homo sapiens); details: at 1 µM
[10] = biological target: T4, Inhibitor of nuclear factor kappa-B kinase subunit epsilon (Homo sapiens) (UniProt Q14164); details: at 0.1 µM
T4 sequence (whole entry): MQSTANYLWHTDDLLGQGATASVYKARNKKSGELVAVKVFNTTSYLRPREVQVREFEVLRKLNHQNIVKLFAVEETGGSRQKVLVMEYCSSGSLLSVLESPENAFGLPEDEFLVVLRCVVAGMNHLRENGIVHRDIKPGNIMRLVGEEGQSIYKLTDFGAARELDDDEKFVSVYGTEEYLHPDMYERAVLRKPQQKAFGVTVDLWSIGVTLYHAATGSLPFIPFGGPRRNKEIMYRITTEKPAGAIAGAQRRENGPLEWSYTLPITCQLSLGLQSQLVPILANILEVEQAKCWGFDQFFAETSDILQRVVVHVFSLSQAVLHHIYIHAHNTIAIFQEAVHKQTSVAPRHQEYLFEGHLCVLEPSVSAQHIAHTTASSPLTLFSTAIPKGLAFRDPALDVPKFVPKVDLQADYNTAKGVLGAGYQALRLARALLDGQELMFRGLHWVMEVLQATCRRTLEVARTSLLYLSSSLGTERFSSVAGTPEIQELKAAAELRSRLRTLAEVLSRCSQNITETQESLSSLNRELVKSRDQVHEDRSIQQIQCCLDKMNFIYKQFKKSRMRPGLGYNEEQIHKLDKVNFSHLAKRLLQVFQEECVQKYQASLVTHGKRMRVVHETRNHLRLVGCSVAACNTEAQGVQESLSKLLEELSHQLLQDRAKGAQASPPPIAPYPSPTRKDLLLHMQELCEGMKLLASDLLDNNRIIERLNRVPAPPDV

[11] = biological target: T4, Inhibitor of nuclear factor kappa-B kinase subunit epsilon (Homo sapiens); details: at 1 µM
[12] = biological target: T5, Serine/threonine-protein kinase Nek1 (Homo sapiens) (UniProt Q96PY6); details: at 0.1 µM
T5 sequence (whole entry): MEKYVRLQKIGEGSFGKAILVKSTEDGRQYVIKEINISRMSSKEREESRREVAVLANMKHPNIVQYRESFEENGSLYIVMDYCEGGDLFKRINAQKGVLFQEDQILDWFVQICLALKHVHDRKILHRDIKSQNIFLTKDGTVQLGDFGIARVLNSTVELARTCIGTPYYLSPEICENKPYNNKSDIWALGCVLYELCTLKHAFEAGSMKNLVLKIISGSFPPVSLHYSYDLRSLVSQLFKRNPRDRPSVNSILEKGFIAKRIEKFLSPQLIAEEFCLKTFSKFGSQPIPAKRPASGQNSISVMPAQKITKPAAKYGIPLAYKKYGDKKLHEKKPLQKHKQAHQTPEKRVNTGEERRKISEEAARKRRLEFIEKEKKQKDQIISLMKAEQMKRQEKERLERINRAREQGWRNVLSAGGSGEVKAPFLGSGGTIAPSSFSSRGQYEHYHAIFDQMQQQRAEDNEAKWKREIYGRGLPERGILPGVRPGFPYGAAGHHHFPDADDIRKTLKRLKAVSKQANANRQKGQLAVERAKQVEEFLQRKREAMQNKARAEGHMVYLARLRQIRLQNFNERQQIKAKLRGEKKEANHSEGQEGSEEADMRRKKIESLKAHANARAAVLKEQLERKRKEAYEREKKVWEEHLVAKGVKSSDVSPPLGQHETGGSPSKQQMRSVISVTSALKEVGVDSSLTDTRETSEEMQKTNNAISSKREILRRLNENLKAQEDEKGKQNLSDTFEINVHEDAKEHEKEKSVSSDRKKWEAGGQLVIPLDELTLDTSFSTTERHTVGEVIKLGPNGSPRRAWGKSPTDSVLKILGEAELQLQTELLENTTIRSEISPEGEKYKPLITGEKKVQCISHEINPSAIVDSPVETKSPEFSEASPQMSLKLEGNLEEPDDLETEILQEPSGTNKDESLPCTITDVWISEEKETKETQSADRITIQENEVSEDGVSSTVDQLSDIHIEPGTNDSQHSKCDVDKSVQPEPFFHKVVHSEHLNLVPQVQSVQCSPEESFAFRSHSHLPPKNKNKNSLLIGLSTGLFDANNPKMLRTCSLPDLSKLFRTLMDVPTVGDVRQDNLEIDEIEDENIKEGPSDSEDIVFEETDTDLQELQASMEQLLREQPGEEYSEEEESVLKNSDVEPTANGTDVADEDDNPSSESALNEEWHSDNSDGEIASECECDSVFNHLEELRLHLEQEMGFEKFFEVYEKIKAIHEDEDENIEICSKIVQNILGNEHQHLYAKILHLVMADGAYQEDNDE

[13] = biological target: T5, Serine/threonine-protein kinase Nek1 (Homo sapiens); details: at 1 µM
[14] = biological target: T6, Serine/threonine-protein kinase Nek2 (Homo sapiens) (UniProt P51955); details: at 0.1 µM
T6 sequence (whole entry): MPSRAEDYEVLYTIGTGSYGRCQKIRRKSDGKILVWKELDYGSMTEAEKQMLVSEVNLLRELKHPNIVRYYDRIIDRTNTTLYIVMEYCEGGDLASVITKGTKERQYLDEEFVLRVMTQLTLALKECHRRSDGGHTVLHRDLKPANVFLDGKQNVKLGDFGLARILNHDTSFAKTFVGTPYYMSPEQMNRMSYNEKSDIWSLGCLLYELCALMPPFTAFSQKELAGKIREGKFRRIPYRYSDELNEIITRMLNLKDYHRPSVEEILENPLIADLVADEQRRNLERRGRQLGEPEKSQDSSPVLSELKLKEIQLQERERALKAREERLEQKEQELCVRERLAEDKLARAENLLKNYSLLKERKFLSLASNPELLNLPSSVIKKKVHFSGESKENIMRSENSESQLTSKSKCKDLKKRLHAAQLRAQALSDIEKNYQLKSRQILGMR

[15] = biological target: T6, Serine/threonine-protein kinase Nek2 (Homo sapiens); details: at 1 µM
[16] = biological target: Serine/threonine-protein kinase Nek6 (Homo sapiens) (UniProt Q9HC98); details: at 0.1 µM
Chain of Serine/threonine-protein kinase Nek6 (Homo sapiens) (Q9HC98 whole entry): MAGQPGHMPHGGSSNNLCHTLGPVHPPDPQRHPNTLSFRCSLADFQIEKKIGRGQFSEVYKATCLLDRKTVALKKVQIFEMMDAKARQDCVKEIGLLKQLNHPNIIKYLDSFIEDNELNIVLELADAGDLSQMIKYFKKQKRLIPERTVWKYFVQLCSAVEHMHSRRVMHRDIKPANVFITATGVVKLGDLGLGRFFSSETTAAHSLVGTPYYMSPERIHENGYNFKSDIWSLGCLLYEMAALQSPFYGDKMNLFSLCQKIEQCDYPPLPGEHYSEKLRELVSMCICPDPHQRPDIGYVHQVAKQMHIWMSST

[17] = biological target: Serine/threonine-protein kinase Nek6 (Homo sapiens) (UniProt Q9HC98); details: at 1 µM
[18] = biological target: Serine/threonine-protein kinase Nek7 (Homo sapiens) (UniProt Q8TDX7); details: at 0.1 µM
Chain of Serine/threonine-protein kinase Nek7 (Homo sapiens) (Q8TDX7 whole entry, looked up): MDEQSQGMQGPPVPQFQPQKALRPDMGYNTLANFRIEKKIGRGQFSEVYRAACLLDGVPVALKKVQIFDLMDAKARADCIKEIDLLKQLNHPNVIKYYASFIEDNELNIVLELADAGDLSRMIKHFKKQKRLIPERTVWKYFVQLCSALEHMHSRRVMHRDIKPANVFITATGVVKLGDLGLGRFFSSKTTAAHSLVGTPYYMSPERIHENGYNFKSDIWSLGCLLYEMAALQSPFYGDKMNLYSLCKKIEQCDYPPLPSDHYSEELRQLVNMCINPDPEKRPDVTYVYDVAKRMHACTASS

[19] = biological target: Serine/threonine-protein kinase Nek7 (Homo sapiens) (UniProt Q8TDX7); details: at 1 µM
[20] = biological target: T7, Serine/threonine-protein kinase Nek9 (Homo sapiens) (UniProt Q8TD19); details: at 0.1 µM;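 further: reported value is the mean percent inhibition of NEK9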
T7 sequence (whole entry): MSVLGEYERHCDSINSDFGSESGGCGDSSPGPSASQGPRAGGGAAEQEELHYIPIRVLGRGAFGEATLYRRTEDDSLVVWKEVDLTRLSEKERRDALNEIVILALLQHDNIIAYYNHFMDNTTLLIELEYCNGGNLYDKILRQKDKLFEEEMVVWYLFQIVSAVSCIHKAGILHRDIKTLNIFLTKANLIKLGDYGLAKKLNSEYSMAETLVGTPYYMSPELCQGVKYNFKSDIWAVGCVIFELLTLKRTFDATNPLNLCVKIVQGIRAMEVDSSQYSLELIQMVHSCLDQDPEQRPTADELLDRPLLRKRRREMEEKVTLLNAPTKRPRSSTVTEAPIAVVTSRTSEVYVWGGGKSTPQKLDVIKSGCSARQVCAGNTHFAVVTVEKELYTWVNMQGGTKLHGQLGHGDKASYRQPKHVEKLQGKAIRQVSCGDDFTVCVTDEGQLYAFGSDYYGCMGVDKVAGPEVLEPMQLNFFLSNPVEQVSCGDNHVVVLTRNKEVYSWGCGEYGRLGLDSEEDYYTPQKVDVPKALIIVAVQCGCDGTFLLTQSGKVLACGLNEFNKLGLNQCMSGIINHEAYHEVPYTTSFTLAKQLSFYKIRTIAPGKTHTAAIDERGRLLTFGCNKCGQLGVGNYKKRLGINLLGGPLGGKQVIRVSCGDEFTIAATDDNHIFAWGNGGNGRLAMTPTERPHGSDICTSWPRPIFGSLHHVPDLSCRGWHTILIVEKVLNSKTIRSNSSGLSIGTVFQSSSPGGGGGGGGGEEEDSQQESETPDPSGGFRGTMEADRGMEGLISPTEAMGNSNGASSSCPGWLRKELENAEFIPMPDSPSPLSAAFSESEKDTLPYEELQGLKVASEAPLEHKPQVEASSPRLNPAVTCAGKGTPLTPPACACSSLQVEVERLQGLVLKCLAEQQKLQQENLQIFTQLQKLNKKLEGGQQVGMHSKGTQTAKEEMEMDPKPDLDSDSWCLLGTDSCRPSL

Chain of Sphingosine kinase 1 (Homo sapiens) (Q9NYA1 whole entry): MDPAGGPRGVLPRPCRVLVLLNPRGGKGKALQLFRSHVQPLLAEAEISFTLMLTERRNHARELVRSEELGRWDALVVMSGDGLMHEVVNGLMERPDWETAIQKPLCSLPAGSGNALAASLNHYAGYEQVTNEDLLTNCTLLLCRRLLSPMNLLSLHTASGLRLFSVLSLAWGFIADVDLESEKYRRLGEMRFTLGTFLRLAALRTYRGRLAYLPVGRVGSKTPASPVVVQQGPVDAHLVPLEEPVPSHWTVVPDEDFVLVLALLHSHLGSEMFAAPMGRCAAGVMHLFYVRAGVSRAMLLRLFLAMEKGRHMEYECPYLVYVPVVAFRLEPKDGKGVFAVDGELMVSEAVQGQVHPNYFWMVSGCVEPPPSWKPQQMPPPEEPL

COc1cccc(-n2ncc3c(N/N=C/c4ccc(C(=O)NCCN(C)C)cc4)ncnc32)c1
inhibition [1]: 0.56%
inhibition [2]: 0.23%
inhibition [3]: 1.39%
inhibition [4]: 31%
inhibition [5]: 62.2%
inhibition [6]: 1.29%
inhibition [7]: 4.43%
inhibition [8]: 1.09%
inhibition [9]: 0.86%
inhibition [10]: -1.79%
inhibition [11]: -5.84%
inhibition [12]: 2.06%
inhibition [13]: 7.24%
inhibition [14]: 0.16%
inhibition [15]: 1.98%
inhibition [16]: 1.11%
inhibition [17]: 0.35%
inhibition [18]: 3.99%
inhibition [19]: -1.23%
inhibition [20]: 5.54%
